The compounds below were run on Neuro-2a (assay: neurite formation score, plate-normalized to DMSO control mean 5.04 (score (0-8 scale)); higher = more or longer neurites). Settings: 0.1 µM.
Method: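 Neuro-2a mouse neuroblastoma cells in PLL-coated 96-well plates were pre-treated for 1 h in DMEM(+) with each kinase inhibitor at 0.1 µM, then switched to serum-free DMEM(-) with inhibitor to induce neurite outgrowth and fixed about 2-3 h later. Three blinded observers scored neurite formation from 0 (no neurites) to 8 (long neurites on almost all cells).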
With `O=C1NC(=O)C(c2ccccc2[N+](=O)[O-])=C1Nc1ccc(O)c(Cl)c1` the neurite formation score was 5.21. Compound `CC(C)(CCCCCC(O)CCCCCC(C)(C)C(=O)O)C(=O)O` has a neurite formation score of 0.0903. `CCOc1cc2ncc(C#N)c(Nc3ccc(OCc4ccccn4)c(Cl)c3)c2cc1NC(=O)/C=C/CN(C)C` [Neratinib (HKI-272)] gave a neurite formation score of 5.09. `OCCn1cc(-c2cnc3nnn(Cc4ccc5ncccc5c4)c3n2)cn1` was tested, and the neurite formation score was 3.25. For `COc1cc2/c(=N/c3ccc(Br)cc3F)nc[nH]c2cc1OCC1CCN(C)CC1` [Vandetanib (ZD6474)], the neurite formation score was 5.09. Compound `CS(=O)(=O)c1cccc(CNc2nc(Nc3ccc4c(c3)CCC(=O)N4)ncc2C(F)(F)F)c1` has a neurite formation score of 5.09. `C=CC(=O)Nc1ccc(CN2C(=O)N(c3cc(OC)cc(OC)c3)Cc3cnc(Nc4ccc(N5CCN(C)CC5)cc4)nc32)cc1` was tested, and the neurite formation score was 4.25. With `O=C1NCCSc2c1sc1ccc(O)cc21` the neurite formation score was 4.58. Work on `Nc1nccc(-c2c(-c3ccc(F)cc3)ncn2C2CCCCC2)n1` yielded a neurite formation score of 5.58. `CCCS(=O)(=O)Nc1ccc(F)c(C(=O)c2c[nH]c3ncc(Cl)cc23)c1F` was tested, and the neurite formation score was 4.38. `CCC[C@H](NC(=O)/C(C#N)=C/c1cccc(Br)n1)c1ccccc1` was tested, and the neurite formation score was 4.21. Compound `COc1ccc(CNC(=O)Nc2ncc([N+](=O)[O-])s2)cc1` has a neurite formation score of 4.71. `CNc1nc(-c2ccc3c(N)n[nH]c3c2)cc(N2C[C@@H](C(=O)NC3CCCCC3)CC[C@H]2C)n1` gave a neurite formation score of 1.42. Work on `Cc1ccccc1CN1C2=NCCN2C(=O)C2=C1CCN(Cc1ccccc1)C2` yielded a neurite formation score of 4.25. For `COc1cc(Nc2nc3ccccc3nc2NS(=O)(=O)c2ccc(NC(=O)c3ccc(C)c(OC)c3)cc2)cc(OC)c1`, the neurite formation score was 4.21.
